Measured values as given in PubChem BioAssay (NCI).
Compounds without any hit were thinned out: in the full panel of roughly 83,000, 20% have a hit.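 Results are percent growth after 48 hours of single-concentration exposure. 100 means growth as in untreated cells, lower positive values show inhibition; negative values down to -100 show cell death.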 Unmarked numbers belong to inactive results. Activity calls are given as the source filed them. The calls were made as follows: active = growth percent below 10; inactive = the rest.

Columns and labels:
Assay in all cases: NCI-60 one-dose screen, 48 h (100 = growth as untreated, 0 = no growth, -100 = all killed)
Settings in all cases: 10 µM unless noted
HT29 colon = tested on: HT29 colon
SNB-75 CNS = tested on: SNB-75 CNS
SNB-19 CNS = tested on: SNB-19 CNS
PC-3 prostate = tested on: PC-3 prostate
SK-MEL-5 melanoma = tested on: SK-MEL-5 melanoma
UACC-62 melanoma = tested on: UACC-62 melanoma
LOX IMVI melanoma = tested on: LOX IMVI melanoma
SK-MEL-2 melanoma = tested on: SK-MEL-2 melanoma
EKVX NSCLC = tested on: EKVX NSCLC
UO-31 renal = tested on: UO-31 renal
TK-10 renal = tested on: TK-10 renal
CAKI-1 renal = tested on: CAKI-1 renal
A498 renal = tested on: A498 renal
CCRF-CEM leukemia = tested on: CCRF-CEM leukemia
MOLT-4 leukemia = tested on: MOLT-4 leukemia
SR leukemia = tested on: SR leukemia
U251 CNS = tested on: U251 CNS
SK-MEL-28 melanoma = tested on: SK-MEL-28 melanoma
SN12C renal = tested on: SN12C renal
ACHN renal = tested on: ACHN renal

Compound	growth (HT29 colon)	growth (SNB-75 CNS)	growth (SNB-19 CNS) [%]	growth (PC-3 prostate) [%]	growth (SK-MEL-5 melanoma)	growth (UACC-62 melanoma) [%]	growth (LOX IMVI melanoma)	growth (SK-MEL-2 melanoma)	growth (EKVX NSCLC)	growth (UO-31 renal)	growth (TK-10 renal) [%]	growth (CAKI-1 renal)	growth (A498 renal) [%]	growth (CCRF-CEM leukemia)	growth (MOLT-4 leukemia)	growth (SR leukemia)	growth (U251 CNS) [%]	growth (SK-MEL-28 melanoma) [%]	growth (SN12C renal) [%]	growth (ACHN renal)
OC(c1cc(C(F)(F)F)nc2c(C(F)(F)F)cccc12)C1CCCCN1 (centres undefined)	-66.5% (active)	33%	53.7	36.7	61.3%	76.6	11.9%	56.4%	76.4%	41.8%	11.9	48.4%	53	65.2%	19.7%	12.7%				
CCCCn1c(Cc2ccc(Cl)cc2)nc2cc(OC)c(OC)cc2c1=O	107%	104%	150				79.9%		59.1%	54.4%	102	72.5%	101	-68.8% (active)	-48.7% (active)	59.4%	88.5	116	83.6	75.8%
CN1COc2ccc3ccccc3c2C1	99.2%	72.1%	104			85		93.2%	96.1%	32.3%		90.9%	102		90.6%		92	98.6	87.5	89%
Cc1[nH]n(C(N)=S)c(=O)c1N=Nc1ccc(F)c(Cl)c1	147%	119%	164			84.6	110%		96.6%	73.9%	125	103%	128	-8.05% (active)	76.9%	80.2%	108	116	95.8	104%
COc1cc(NC(=O)c2cc3ccccc3cc2O)c(OC)cc1Cl	64.8%	40.9%	16		-41.9% (active)		3.45% (active)	-17.2% (active)	9.25% (active)	-25.8% (active)	22.6	-2.48% (active)	25.4	-17.4% (active)	-18.8% (active)	1.88% (active)	13.1	43.6	10.2	3.75% (active)
Cc1ccccc1NC(=O)c1cc2ccccc2cc1O	111%	76.8%	61.9		17.8%	14.2		33%	43.8%	-8.7% (active)	60.1	41.4%	43		14.2%		25.9	38.6	30.2	34%
CCCCOc1ccc(C(C)(C)c2ccc(OCCCC)cc2)cc1	102%	97.6%	108	99.9	111%	106	101%	96.9%	143%	80.5%	107		126	97.7%	99.7%	92.6%		107		109%
Cc1c(C)c(N2C(=O)C=CC2=O)c(C)c(C)c1N1C(=O)C=CC1=O	110%	101%	97.3		109%	106		109%	101%	53.7%	119	101%	78.2		72.4%		112	81.6	104	108%
Cc1cccc(Cl)c1NC(=O)c1ccc2nc(NC(=O)NC3CC(C)(C)NC(C)(C)C3)sc2c1	59.3%	-18.9% (active)	93.6	66.3	91.7%	107	63.9%	121%	94.5%	88.7%	80.2	92%	89	87.7%	70%	95.6%		116	56.5	94.9%
